Source: PubChem BioAssay (Tox21)
Values without a mark were called inactive. Results filed as inconclusive are left out. Where a call stands in place of a potency, no number is given. Calls of active or inactive are those of the source. Unless noted, calls follow the shape of the dose curve; as a rule, active = well fitted curve in the direction sought with a large enough effect in the repeat runs; inconclusive = weak or mixed curves; inactive = no such curve, though single readings can be large; an effect the other way counts as inactive or inconclusive.

Tests used:
[1] = qHTS assay for small molecules that induce genotoxicity in human embryonic kidney cells expressing luciferase-tagged ATAD5 (AID 651632); also: nearly all actives have a fitted effect of over 15% in size
Procedure, shortened: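 DMSO vehicle served as the control. HEK293T reporter cells, 16 hr at 37C, then 30 min Amplite at room temperature; ATAD5 induction is measured as luciferase activity.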

[2] = qHTS assay for small molecule agonists of the p53 signaling pathway - cell viability (AID 651633; calls by dose curve;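 also: p53RE-bla HCT reporter cells with a stable beta-lactamase p53 reporter; series mostly up to about 83 µM; nearly all actives have a fitted effect of over 30% in size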)
Procedure, shortened: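 p53RE-bla cells, seeded at 4,000 per well and rested 5 h at 37 C/5% CO2, received compounds in DMSO for 16 h at 37 C. CellTiter-Glo was then added, and luminescence was read after 30 min at room temperature to gauge cytotoxicity.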

[3] = qHTS assay for small molecules that induce genotoxicity in human embryonic kidney cells expressing luciferase-tagged ATAD5 - cell viability (AID 651634; calls by dose curve; also: nearly all actives have a fitted effect of over 25% in size)
Procedure, shortened: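 Here HEK293T cells with the ATAD5 luciferase reporter are incubated with test compounds for 15.5 hr, and cytotoxicity is then gauged by measuring protease activity in live cells using fluorescence.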

[4] = qHTS assay for small molecule disruptors of the mitochondrial membrane potential - cell viability (AID 720634; calls by dose curve;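 also: human HepG2 liver cancer cells; series mostly up to about 83 µM; nearly all actives have a fitted effect of over 20% in size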)
Procedure, shortened: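 Viability of HepG2 cells is scored from ATP content by luminescence; cells are exposed to compound for 1 hr at 37 C and 5% CO2, then dosed with m-MPI dye before the CellTiter-Glo reagent.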

[5] = qHTS assay for small molecule disruptors of the mitochondrial membrane potential (AID 720635); also: potency is read from the fitted curve at half-maximal effect
Procedure, shortened: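 HepG2 cells (2,000/well) attached overnight at 37C, then took compound for 1 hr at 37C, 5% CO2. Mito-MPS dye was added for 30 min; fluorescence was read at 490/535 nm (monomers) and 540/590 nm (aggregates).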

[6] = qHTS assay to test for compound auto fluorescence at 590 nm (red) in HepG2 cells (AID 720674)
Procedure, shortened: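 Compound auto-fluorescence is scored relative to Rose Bengal sodium, measured at 540/590 nm in live HepG2 cultures after 1 hr compound contact (37 C, 5% CO2).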

[7] = qHTS assay to test for compound auto fluorescence at 535 nm (green) in HepG2 cells (AID 720675)
[8] = qHTS assay to test for compound auto fluorescence at 460 nm (blue) in HEK293 cells (AID 720678)
Procedure, shortened: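 Measured: blue fluorescence (Ex 405/Em 460 nm) of compound-treated HEK293 cells, incubated overnight at 37C with 5% CO2 and scaled to triamterene equivalents.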

[9] = qHTS assay to test for compound auto fluorescence at 590 nm (red) in HEK293 cells (AID 720679)
Procedure, shortened: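 Using HEK293 cells at 2,000 per well, the screen added 23 nL of each compound after cell attachment and incubated overnight (37C, 5% CO2). The plate reader then captured red-label fluorescence, Ex/Em 540/590nm.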

[10] = qHTS assay to test for compound auto fluorescence at 535 nm (green) in HEK293 cells (AID 720680)
[11] = qHTS assay to test for compound auto fluorescence at 460 nm (blue) in HEK293 cell free culture (AID 720681)
Procedure, shortened: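 Test compounds were pinned into cell-free culture medium (DMEM with 10% FBS) and fluorescence was read directly at Ex/Em 405/460 nm. Signals were expressed as fluorescence equivalents of triamterene, with DMSO vehicle as control.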

[12] = qHTS assay to test for compound auto fluorescence at 535 nm (green) in HEK293 cell free culture (AID 720682)
Procedure, shortened: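 No cells present: wells hold DMEM supplemented with 10% FBS, into which compound or vehicle is pinned. Green emission is then recorded (485 nm excitation, 535 nm emission) and scaled to fluorescein.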

[13] = qHTS assay to test for compound auto fluorescence at 590 nm (red) in HEK293 cell free culture (AID 720683)
Procedure, shortened: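 Tox21 10K library compounds were pinned into cell-free DMEM with 10% FBS and fluorescence was read at excitation 540 nm. Activity is expressed as Rose Bengal sodium equivalency.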

[14] = qHTS assay to test for compound auto fluorescence at 460 nm (blue) in HepG2 cell free culture (AID 720685)
Procedure, shortened: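 Cell-free plates of MEM plus 10% FBS received 23 nL compound or DMSO vehicle; blue-channel (405/460 nm) intensity scored against triamterene as reference fluorophore.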

[15] = qHTS assay to test for compound auto fluorescence at 535 nm (green) in HepG2 cell free culture (AID 720686)
[16] = qHTS assay to test for compound auto fluorescence at 460 nm (blue) in HepG2 cells (AID 720687)
Procedure, shortened: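 Cells (2,000/well in MEM with 10% FBS) attached overnight at 37 C, then were exposed to compound or DMSO for 1 hr at 37 C, 5% CO2. Fluorescence read at Ex/Em 405/460 nm, expressed as triamterene-equivalent signal.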

[17] = target: Glucocorticoid receptor (Homo sapiens) (UniProt P04150); assay: qHTS assay to identify small molecule agonists of the glucocorticoid receptor (GR) signaling pathway (AID 720691; active = well fitted activation curve with a large enough effect in the signal ratio in the repeat runs, not every such curve was filed as active; the % refers to the signal ratio)
Procedure, shortened: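 Compounds in DMSO, alongside positive controls, were added to GR-bla HeLa reporter cells and incubated 18 h at 37 C; GRE-driven beta-lactamase was detected by fluorescence after 2 h with FRET substrate at room temperature.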

[18] = target: Glucocorticoid receptor (Homo sapiens) (UniProt P04150); assay: qHTS assay to identify small molecule antagonists of the glucocorticoid receptor (GR) signaling pathway (AID 720692; active = well fitted inhibition curve with a large enough effect in the signal ratio in the repeat runs, not every such curve was filed as active; the % refers to the signal ratio)
Procedure, shortened: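 In a 1536-well cell format, compounds were added 4 h after seeding GR-bla HeLa cells, together with dexamethasone at 5 nM final; reporter activity was measured by FRET-substrate fluorescence following 18 h at 37 C.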

[19] = qHTS assay to test for compound auto fluorescence at 590 nm (red) in HepG2 cell free culture (AID 720684)
Procedure, shortened: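 Ex 540 / Em 590 nm read of compound in cell-free MEM (10% FBS). Rose Bengal sodium reference.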

Sequence of Glucocorticoid receptor (Homo sapiens) (P04150 whole entry, looked up): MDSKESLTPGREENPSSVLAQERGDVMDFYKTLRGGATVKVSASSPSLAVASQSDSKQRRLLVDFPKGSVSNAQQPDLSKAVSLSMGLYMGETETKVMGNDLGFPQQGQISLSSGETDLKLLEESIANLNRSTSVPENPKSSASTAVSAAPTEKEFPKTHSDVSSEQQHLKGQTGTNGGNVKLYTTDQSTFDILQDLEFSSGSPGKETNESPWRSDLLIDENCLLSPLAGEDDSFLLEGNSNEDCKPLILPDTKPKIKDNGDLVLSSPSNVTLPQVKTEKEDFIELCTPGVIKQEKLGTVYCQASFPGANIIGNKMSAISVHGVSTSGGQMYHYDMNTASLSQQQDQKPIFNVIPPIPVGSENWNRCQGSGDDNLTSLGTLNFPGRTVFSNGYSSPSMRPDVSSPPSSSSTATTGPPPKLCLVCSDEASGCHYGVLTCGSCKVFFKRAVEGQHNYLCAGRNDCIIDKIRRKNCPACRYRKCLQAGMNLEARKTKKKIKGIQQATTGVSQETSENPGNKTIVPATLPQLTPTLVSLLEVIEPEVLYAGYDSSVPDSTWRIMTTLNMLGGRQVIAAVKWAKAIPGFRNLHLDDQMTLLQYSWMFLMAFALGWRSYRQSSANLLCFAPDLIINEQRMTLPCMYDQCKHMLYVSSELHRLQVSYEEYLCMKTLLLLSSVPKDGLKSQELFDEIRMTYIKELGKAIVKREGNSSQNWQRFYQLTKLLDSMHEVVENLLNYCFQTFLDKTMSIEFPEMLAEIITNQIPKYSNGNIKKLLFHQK

C=CCN1C[C@H](C)N([C@H](c2ccc(C(=O)N(CC)CC)cc2)c2cccc(OC)c2)C[C@H]1C
Potency [1]: inactive | Potency [2]: inactive | Potency [3]: inactive | Potency [4]: inactive | Potency [5]: inactive | outcome [6]: inactive | outcome [7]: inactive | outcome [8]: inactive | outcome [9]: inactive | outcome [10]: inactive | outcome [11]: inactive | outcome [12]: inactive | outcome [13]: inactive | outcome [14]: inactive | outcome [15]: inactive | outcome [16]: inactive | Potency [17]: inactive | Potency [18]: inactive

CON(C)C(=O)Nc1ccc(Cl)cc1
Potency [1]: inactive | Potency [2]: inactive | Potency [3]: inactive | Potency [4]: inactive | outcome [6]: inactive | outcome [7]: inactive | outcome [8]: inactive | outcome [9]: inactive | outcome [10]: inactive | outcome [12]: inactive | outcome [13]: inactive | outcome [19]: inactive | outcome [14]: inactive | outcome [16]: inactive | Potency [17]: inactive

CCOP(=S)(S)OCC
Potency [1]: inactive | Potency [2]: inactive | Potency [3]: inactive | Potency [4]: inactive | outcome [6]: inactive | outcome [7]: inactive | outcome [8]: inactive | outcome [9]: inactive | outcome [10]: inactive | outcome [11]: inactive | outcome [12]: inactive | outcome [13]: inactive | outcome [14]: inactive | outcome [15]: inactive | outcome [16]: inactive | Potency [17]: inactive | Potency [18]: inactive

CCCCCCCCCCCCN(C)C
Potency [1]: inactive | Potency [2]: inactive | Potency [3]: inactive | Potency [4]: inactive | Potency [5]: inactive | outcome [6]: inactive | outcome [7]: inactive | outcome [8]: inactive | outcome [9]: inactive | outcome [10]: inactive | outcome [11]: inactive | outcome [12]: inactive | outcome [13]: inactive | outcome [19]: inactive | outcome [14]: inactive | outcome [15]: inactive | outcome [16]: inactive | Potency [17]: inactive | Potency [18]: inactive

Cc1ccc(N)c(C)c1
Potency [1]: inactive | Potency [2]: inactive | Potency [3]: inactive | Potency [4]: inactive | Potency [5]: inactive | outcome [6]: inactive | outcome [7]: inactive | outcome [8]: inactive | outcome [9]: inactive | outcome [10]: inactive | outcome [11]: inactive | outcome [12]: inactive | outcome [13]: inactive | outcome [19]: inactive | outcome [14]: inactive | outcome [15]: inactive | outcome [16]: inactive | Potency [17]: inactive

O=C1CC[C@@]2(O)[C@H]3Cc4ccc(O)c5c4[C@@]2(CCN3CC2CC2)[C@H]1O5
Potency [1]: inactive | Potency [2]: inactive | Potency [3]: inactive | Potency [4]: inactive | outcome [6]: inactive | outcome [7]: inactive | outcome [8]: inactive | outcome [9]: inactive | outcome [10]: inactive | outcome [11]: inactive | outcome [12]: inactive | outcome [13]: inactive | outcome [14]: inactive | outcome [15]: inactive | outcome [16]: inactive | Potency [17]: inactive | Potency [18]: inactive

C[N+]1(CCF)[C@@H]2CC[C@H]1CC(OC(=O)C(O)(c1ccccc1)c1ccccc1)C2 (stereo not given in full)
Potency [1]: inactive | Potency [2]: inactive | Potency [3]: inactive | Potency [4]: inactive | Potency [5]: inactive | outcome [6]: inactive | outcome [7]: inactive | outcome [8]: inactive | outcome [9]: inactive | outcome [10]: inactive | outcome [11]: inactive | outcome [12]: inactive | outcome [13]: inactive | outcome [19]: inactive | outcome [14]: inactive | Potency [17]: inactive | Potency [18]: inactive

COc1cc(CC(C)N)c(OC)cc1Br (stereo not given)
Potency [1]: inactive | Potency [2]: inactive | Potency [3]: inactive | Potency [4]: inactive | Potency [5]: inactive | outcome [6]: inactive | outcome [7]: inactive | outcome [8]: inactive | outcome [9]: inactive | outcome [10]: inactive | outcome [11]: inactive | outcome [12]: inactive | outcome [13]: inactive | outcome [19]: inactive | outcome [14]: inactive | outcome [15]: inactive | outcome [16]: inactive

N#CC1(N=NC2(C#N)CCCCC2)CCCCC1
Potency [1]: inactive | Potency [2]: inactive | Potency [3]: inactive | Potency [4]: inactive | Potency [5]: inactive | outcome [6]: inactive | outcome [7]: inactive | outcome [9]: inactive | outcome [10]: inactive | outcome [11]: inactive | outcome [12]: inactive | outcome [13]: inactive | outcome [19]: inactive | outcome [14]: inactive | outcome [15]: inactive | Potency [17]: inactive | Potency [18]: inactive

O=C(Cc1ccccc1)OCCc1ccccc1
Potency [1]: inactive | Potency [2]: inactive | Potency [3]: inactive | Potency [4]: inactive | Potency [5]: inactive | outcome [6]: inactive | outcome [7]: inactive | outcome [8]: inactive | outcome [9]: inactive | outcome [10]: inactive | outcome [11]: inactive | outcome [12]: inactive | outcome [13]: inactive | outcome [19]: inactive | outcome [14]: inactive | outcome [15]: inactive | outcome [16]: inactive | Potency [17]: inactive | Potency [18]: inactive

CCOP(=O)(O)C(N)=O
Potency [1]: inactive | Potency [2]: inactive | Potency [3]: inactive | Potency [4]: inactive | Potency [5]: 3.44 µM (active) | outcome [6]: inactive | outcome [7]: inactive | outcome [8]: inactive | outcome [9]: inactive | outcome [10]: inactive | outcome [11]: inactive | outcome [12]: inactive | outcome [13]: inactive | outcome [19]: inactive | outcome [14]: inactive | outcome [15]: inactive | Potency [17]: inactive | Potency [18]: inactive

C=C(C)C(=O)OCCCCOC(=O)C(=C)C
Potency [1]: inactive | Potency [2]: inactive | Potency [3]: inactive | Potency [4]: inactive | outcome [6]: inactive | outcome [7]: inactive | outcome [8]: inactive | outcome [9]: inactive | outcome [10]: inactive | outcome [12]: inactive | outcome [13]: inactive | outcome [19]: inactive | outcome [14]: inactive | outcome [15]: inactive | outcome [16]: inactive | Potency [17]: inactive | Potency [18]: inactive

CC(C)(C)NCC(O)c1cc(Cl)c(N)c(C(F)(F)F)c1 (stereo not given)
Potency [1]: inactive | Potency [2]: inactive | Potency [3]: inactive | Potency [4]: inactive | Potency [5]: inactive | outcome [6]: inactive | outcome [7]: inactive | outcome [8]: inactive | outcome [9]: inactive | outcome [10]: inactive | outcome [11]: inactive | outcome [12]: inactive | outcome [13]: inactive | outcome [15]: inactive | Potency [17]: inactive | Potency [18]: inactive
